Results taken from PubChem BioAssay (NCI).
Several values for one entry are separate records, joined by “and”; a condition that tells them apart may be missing. Identical values can stand only once. The panel holds about 83,000 compounds, 20% with a hit somewhere; the sample as a whole holds those more often.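 Single-dose data. Exposure time 48 hours. Values below 10 considered active.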 Activity calls are given as the source filed them.

Experiments:
Assay in all cases: NCI-60 one-dose screen, 48 h (100 = growth as untreated, 0 = no growth, -100 = all killed)
Conditions in all cases: 10 µM unless noted
NCI-H23 lung = tested on: NCI-H23 lung
NCI-H226 lung = tested on: NCI-H226 lung
NCI-H322M lung = tested on: NCI-H322M lung
HOP-62 NSCLC = tested on: HOP-62 NSCLC
NCI-H460 lung = tested on: NCI-H460 lung
HOP-92 NSCLC = tested on: HOP-92 NSCLC
NCI-H522 lung = tested on: NCI-H522 lung
A549/ATCC NSCLC = tested on: A549/ATCC NSCLC
786-0 renal = tested on: 786-0 renal
COLO 205 colon = tested on: COLO 205 colon
DU-145 prostate = tested on: DU-145 prostate
K-562 leukemia = tested on: K-562 leukemia
MALME-3M melanoma = tested on: MALME-3M melanoma
MDA-MB-231 breast = tested on: MDA-MB-231 breast
RXF 393 renal = tested on: RXF 393 renal
SF-268 CNS = tested on: SF-268 CNS
SF-295 CNS = tested on: SF-295 CNS
SF-539 CNS = tested on: SF-539 CNS
UACC-257 melanoma = tested on: UACC-257 melanoma
M14 melanoma = tested on: M14 melanoma

Compound	growth (NCI-H23 lung)	growth (NCI-H226 lung)	growth (NCI-H322M lung)	growth (HOP-62 NSCLC)	growth (NCI-H460 lung)	growth (HOP-92 NSCLC)	growth (NCI-H522 lung)	growth (A549/ATCC NSCLC)	growth (786-0 renal)	growth (COLO 205 colon)	growth (DU-145 prostate)	growth (K-562 leukemia)	growth (MALME-3M melanoma)	growth (MDA-MB-231 breast)	growth (RXF 393 renal)	growth (SF-268 CNS)	growth (SF-295 CNS)	growth (SF-539 CNS)	growth (UACC-257 melanoma)	growth (M14 melanoma)
Cc1ccc(/C=C(\C#N)c2cc3ccccc3[nH]2)cc1	66% (inactive)	95.3% (inactive)	87.7% (inactive)	49.5% (inactive)	30.6% (inactive)	51.1% (inactive)	13.7% (inactive)	49% (inactive)	72.7% (inactive)	32.4% (inactive)	73.1% (inactive)	13.8% (inactive)	67.7% (inactive)	35.9% (inactive)	82.8% (inactive)	68.1% (inactive)	68.2% (inactive)	57.7% (inactive)	72.4% (inactive)	31.5% (inactive)
CON1CCC[C@]2(C)[C@H]3CC[C@@H]4[C@H]5[C@@H](O)C(C)(C)CC[C@]5(CO)CC[C@@]4(C)[C@]3(C)CC[C@H]2C1(C)C	102% (inactive)	92.8% (inactive)	109% (inactive)	95.6% (inactive)	102% (inactive)	116% (inactive)	84% (inactive)	94.2% (inactive)	100% (inactive)	105% (inactive)	99% (inactive)	87% (inactive)	110% (inactive)	90.5% (inactive)	112% (inactive)	100% (inactive)	102% (inactive)	106% (inactive)	97.5% (inactive)	99.6% (inactive)
C=C(CNCCO)[C@@H]1CC[C@]2(CO)CC[C@]3(C)[C@H](CC[C@@H]4[C@@]5(C)CCC(NCCc6ccc(O)cc6)C(C)(C)[C@@H]5CC[C@]43C)[C@@H]12 (stereo not given in full)	-63% (active)	-47.6% (active)	-41% (active)	-84.4% (active)	-80.4% (active)	-66.1% (active)	-79.5% (active)	-71.3% (active)	-92.8% (active)	-84.4% (active)	-84.1% (active)	-57.3% (active)	-86.8% (active)	-80% (active)	-85.7% (active)	-74.8% (active)	-85.4% (active)	-93.6% (active)	-86.3% (active)	-91.6% (active)
O=C(N/N=C/c1ccc(O)cc1O)c1cccc(Nc2ccnc(C(F)(F)F)c2)c1	27.5% (inactive)	40.5% (inactive)	22.7% (inactive)	14.3% (inactive)	22.2% (inactive)	44.1% (inactive)	41.5% (inactive)	55.9% (inactive)	5.8% (active)	43% (inactive)	17.7% (inactive)	21.6% (inactive)	2.77% (active)	41.3% (inactive)	44.9% (inactive)	11.8% (inactive)	20.4% (inactive)	8.62% (active)	36.3% (inactive)	-1.76% (active)
O=C(NNc1ccccc1)c1ccccc1	98.2% (inactive) and 95.8% (inactive)	93% (inactive) and 105% (inactive)	66.8% (inactive)	99.1% (inactive) and 47.3% (inactive)	85.1% (inactive)	102% (inactive) and 95.2% (inactive)	48.1% (inactive)	72.5% (inactive) and 64.1% (inactive)	86.1% (inactive) and 64.6% (inactive)	95% (inactive) and 65.3% (inactive)	98.1% (inactive) and 71.3% (inactive)	18% (inactive) and 19.8% (inactive)	99.2% (inactive)	70.6% (inactive) and 53.6% (inactive)	123% (inactive)	78.9% (inactive) and 58.7% (inactive)	64.5% (inactive)	95.1% (inactive) and 96.7% (inactive)	56.8% (inactive) and 81.2% (inactive)	53.9% (inactive) and 38.5% (inactive)
Cn1cc(-c2nonc2-c2cn(C)c3ccc(Br)cc23)c2ccccc21	56.4% (inactive)	71.3% (inactive)	64% (inactive)	25.8% (inactive)	12.9% (inactive)	44.4% (inactive)	8.18% (active)	40.1% (inactive)	33.3% (inactive)	29.6% (inactive)	53% (inactive)	13.3% (inactive)	30.2% (inactive)	45.5% (inactive)	42.4% (inactive)	37.3% (inactive)	16.4% (inactive)	-0.366% (active)	49.5% (inactive)	17.7% (inactive)
COc1ccc(-c2nc(Cl)c3c(C)nn(-c4ccc(F)cc4)c3n2)cc1	97.1% (inactive)	103% (inactive)	105% (inactive)	104% (inactive)	108% (inactive)	101% (inactive)	97.3% (inactive)	90.4% (inactive)	105% (inactive)	110% (inactive)	111% (inactive)	100% (inactive)	115% (inactive)	106% (inactive)	122% (inactive)	106% (inactive)	107% (inactive)	111% (inactive)	91.9% (inactive)	100% (inactive)
COc1cc(/C=C2/C=C(c3ccc(C(C)(C)C)cc3)N(CCc3ccc(S(N)(=O)=O)cc3)C2=O)cc(OC)c1OC	62.3% (inactive)	62.7% (inactive)	81.2% (inactive)	77% (inactive)	35.6% (inactive)	23% (inactive)	49.8% (inactive)	38.2% (inactive)	29.7% (inactive)	34.3% (inactive)	77.1% (inactive)	24.5% (inactive)	68.4% (inactive)	60.1% (inactive)	12.4% (inactive)	58.2% (inactive)	49.4% (inactive)	59% (inactive)	62.2% (inactive)	36.5% (inactive)
CC(=O)OC[C@]12CCC(C)(C)C=C1[C@H]1CC[C@@H]3[C@@]4(C)CCCNC(C)(C)[C@@H]4CC[C@@]3(C)[C@]1(C)CC2	65% (inactive)	77.9% (inactive)	98.9% (inactive)	91.8% (inactive)	49.4% (inactive)	83% (inactive)	39.4% (inactive)	83% (inactive)	82.2% (inactive)	1.01% (active)	87.4% (inactive)	14.2% (inactive)	41.9% (inactive)	82.1% (inactive)	89.2% (inactive)	81.2% (inactive)	100% (inactive)	95.2% (inactive)	31.9% (inactive)	64.8% (inactive)
CN1CCN(CCNC(=O)c2cccc(CN3c4cccc5c4C(=Cc4cccnc43)N(C)C5=O)c2)CC1	59.5% (inactive)	45% (inactive)	41.4% (inactive)	24.7% (inactive)	48.3% (inactive)	19.3% (inactive)	14.1% (inactive)	33.9% (inactive)	49.6% (inactive)	19.8% (inactive)	68.1% (inactive)	30% (inactive)	49.3% (inactive)	31.7% (inactive)	26.6% (inactive)	59.3% (inactive)	42.5% (inactive)	33.5% (inactive)	50% (inactive)	45.4% (inactive)
COc1ccc(/C=C2/C(=O)N=C3N2NC(c2ccccc2)=CN3c2ccccc2)cc1	86.4% (inactive)	93.2% (inactive)	103% (inactive)	105% (inactive)	106% (inactive)	102% (inactive)	101% (inactive)	104% (inactive)	98.6% (inactive)	121% (inactive)	114% (inactive)	108% (inactive)	102% (inactive)	107% (inactive)	89.7% (inactive)	98.5% (inactive)	103% (inactive)	94.8% (inactive)	108% (inactive)	98.3% (inactive)
Cc1ccc(Cc2cnc(NC(=O)c3cc(C)oc3C)s2)cc1	76.1% (inactive)	90.4% (inactive)	70.8% (inactive)	86% (inactive)	31.3% (inactive)	79.1% (inactive)	57.3% (inactive)	55% (inactive)	76.8% (inactive)	115% (inactive)	75.6% (inactive)	29.5% (inactive)	85.2% (inactive)	79.6% (inactive)	58.7% (inactive)	67.8% (inactive)	66.6% (inactive)	76.8% (inactive)	94.2% (inactive)	70.8% (inactive)
CCOC(=O)c1c(-c2ccc(C)cc2)c(C#N)c(=O)n(-c2cccc(C(F)(F)F)c2)c1N	98.6% (inactive)	100% (inactive)	103% (inactive)	99.8% (inactive)	104% (inactive)	90.9% (inactive)	94.6% (inactive)	101% (inactive)	102% (inactive)	106% (inactive)	108% (inactive)	97.8% (inactive)	99.4% (inactive)	97.9% (inactive)	101% (inactive)	97% (inactive)	100% (inactive)	97.2% (inactive)	101% (inactive)	106% (inactive)
CCCCCC#CC1OC23CCCCC2C(C#N)(C(=N)O3)C1(C#N)C#N (stereo not given)	101% (inactive)	97.4% (inactive)	98.3% (inactive)	98.8% (inactive)	99.8% (inactive)	90.4% (inactive)	77.5% (inactive)	75.6% (inactive)	91.4% (inactive)	117% (inactive)	102% (inactive)	84% (inactive)	98% (inactive)	95.8% (inactive)	105% (inactive)	102% (inactive)	98.5% (inactive)	100% (inactive)	78.6% (inactive)	93.7% (inactive)
